# PubChem BioAssay (NCATS)
# Results filed as inconclusive are left out. Unmarked numbers belong to inactive results. The call rests on the fitted dose curve; in most records, active means well fitted inhibition curve with a large enough effect; inconclusive means small, poorly fitted or top-dose-only effect; inactive means flat fitted curve, though single readings scatter.
# Target: Calcium and integrin-binding protein 1 (Homo sapiens) (UniProt Q99828)
# Assay: Primary qHTS for Identification of Calcium Integrin Binding Protein 1 (CIB1) Competitor (AID 1508620);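 further: GST tagged CIB1 binding a fluorescein labelled alphaIIb integrin peptide tracer; top concentration of the series differs between compounds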
# Conditions: CIB1-GST / FITC-alphaIIb peptide fluorescence polarization; series mostly up to 114 µM; activity change, negative = inhibition: at the top concentration
# How it was run: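 Fluorescence polarization competition: CIB1-GST (1 uM final) preincubated with compound 15 min at room temperature, then FITC-labeled alphaIIb peptide (100 nM final) added for another 15 min. Polarization read at Ex 480/Em 540.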
# On the % scale 0 is the no-effect control and ±100 the full control effect.
# Chain of Calcium and integrin-binding protein 1 (Homo sapiens) (Q99828 whole entry, looked up): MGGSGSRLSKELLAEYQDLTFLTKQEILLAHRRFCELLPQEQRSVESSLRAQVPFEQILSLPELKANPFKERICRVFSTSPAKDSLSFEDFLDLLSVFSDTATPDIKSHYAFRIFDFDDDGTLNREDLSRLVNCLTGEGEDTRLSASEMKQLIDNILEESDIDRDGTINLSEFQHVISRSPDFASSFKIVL
row,Compound,"activity change, negative = inhibition [%]"
1,Cc1c(C(=O)OCC2CCCC2)[nH]c2c1C(=O)CC(c1ccco1)C2 (stereo not given),4.49
2,COc1ccccc1CNC(=O)Nc1nnc(-c2ccncc2)s1,0.607
3,O=C(CSc1nnc(-c2cccc(S(=O)(=O)N3CCCC3)c2)n1-c1ccccc1)Nc1ccccc1,13.1
4,Cn1nnnc1Sc1ncnc2scc(-c3cccc(F)c3)c12,0.739
5,O=S(=O)(Nc1cccc2cccnc12)c1ccccc1O,-9.56
6,Cc1ccnc(NC(=S)N2CCCN(c3cccc(C(F)(F)F)c3)CC2)c1,-12.8
7,O=C(Cc1ccccc1)Nc1sc2c(c1C(=O)Nc1cccc(Cl)c1)CCCC2,2.91
8,CC(C)c1cc2c(s1)c1cnn(Cc3ccccc3F)c(=O)c1n2C,-0.569
9,Cc1ccc(CNc2ncnc3ccc(-c4oc(-c5ccccc5)nc4C)cc23)o1,-7.71
10,Cc1nc(CNc2ncnc3ccc(-c4ccoc4C)cc23)cs1,-8.11
11,COc1ccc(C2Nc3cccc(OC)c3C(=O)N2Cc2ccco2)cc1COc1c(C)cc(NC(C)=O)cc1C (stereo not given),2.27
12,COc1ccc(S(=O)(=O)N2CCN(S(=O)(=O)c3ccc(OC)cc3)CC2)cc1,-0.0373
13,C[C@@H]1CN(S(=O)(=O)c2c(F)cccc2F)CCN1S(=O)(=O)c1ccc2c(c1)OCCO2,1.5
14,Cc1cc(C)n2ncc(C(=O)NCc3ccco3)c2n1,-9.66
15,Cc1cc(-c2nc(Nc3ccc(F)c(F)c3)c3ccccc3n2)cc(C)n1,6.53
16,COc1ccc(O)c(CNc2ccc(S(=O)(=O)Nc3nccs3)cc2)c1,-5.14
17,Cc1cc(C)nc(NC(=S)N2CCN(c3ccc(Cl)cc3F)CC2)c1,-4.34
18,Cc1c(P(=S)(c2ccccc2)c2ccccc2)c2ccccc2n1CCc1ccccc1,2.03
19,CC(C)(C)OC(=O)NCC(=O)NNC(=O)C(C(=O)OCc1ccccc1)c1ccccc1 (stereo not given),1.53
20,COc1cc(CNc2ncnc3ccc(-c4c(C)noc4C)cc23)cc(OC)c1OC,1.62

row,Compound,"activity change, negative = inhibition [%]"
1,Cc1c(Cl)cccc1NS(=O)(=O)c1cc2c(cc1Cl)CCC(=O)N2,2.2
2,COc1ccc(C(=O)N(Cc2ccccc2)Cc2ccc(OC)c(COc3ccc(NC(C)=O)cc3)c2)c(O)c1,-2.55
3,Cc1ccc(NS(=O)(=O)c2ccc3c(c2)C(Cl)(Cl)C(=O)N3)cc1C,4.95
4,COc1cccc(C2c3c(ncn(-c4ccc(C)cc4)c3=N)Oc3ccc4ccccc4c32)c1 (stereo not given),0.972
5,Cc1cc(NS(=O)(=O)c2ccc(NS(=O)(=O)Cc3ccc(Cl)c(Cl)c3)cc2)no1,-11.3
6,CC(C)(C)OC(=O)CC(=O)NNC(=O)c1cc2ccccc2[nH]1,1.68
7,Cc1cc(C)nc(NC(=S)N2CCN(c3cccc4cnccc34)CC2)c1,-9.88
8,O=C(O)C1C2C(=O)N(c3ccccc3)C[C@@]23C=C[C@@H]1O3 (stereo not given in full),5.6
9,Cc1cccc(-n2cnc3cc(C(=O)N4CCC(C(F)(F)F)CC4)ccc32)c1,0.0136
10,CC(=O)Nc1ccccc1OC1=N[S+](=O)([O-])c2ccccc21,2.47
11,S=C(NCCCN(Cc1ccc(Cl)c(Cl)c1)c1ccc(Br)cn1)NCCc1cnc[nH]1,0.0503
12,Cc1ccc(OCCn2c(CCN(C)C(=O)C3CCCCC3)nc3ccccc32)cc1,-9.81
13,CC(=O)Nc1sc2c(c1-c1ccc3c(c1)OCO3)CCNC2,1.43
14,Cc1c(P(=O)(c2ccccc2)c2ccccc2)c2ccccc2n1C,-13.2
15,Cc1ccc(NS(=O)(=O)c2cc3c(cc2C)NC(=O)CO3)cc1C,0.574
16,Cc1cc2[nH]c3c(=O)n(Cc4ccccc4F)ncc3c2s1,-0.798
17,Cc1ccc(OCCn2c(CCNC(=O)c3ccccc3)nc3ccccc32)cc1,4.39
18,CC(=O)N1CCN(c2ccc(NCc3ccc(-c4cccc(Cl)c4)o3)cc2)CC1,1.47
19,CC(=O)NC(c1cc(F)c2cccnc2c1O)C1CC1 (stereo not given),-16.1
20,Oc1cccc2cc(-c3ccncc3)cnc12,-6.39
